TSG101-PTAP inh – qHTS Validation Assay for Inhibitors of HIV-1 Budding by Blocking the Interaction of PTAP/TSG101: Sytravon Library Screen; 44,000 tested, under 10 active; Tumor susceptibility gene 101 protein (Homo sapiens), Q99816; Potency, µM (series often up to 115 µM), hits mostly inhibitors; Fluorescence polarization, FITC-PTAP peptide/Tsg101, 20 min
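Compounds pinned into 10 uM Tsg101 binding domain, then 50 nM FITC-PTAP peptide added in pH 7.5 HEPES buffer; FP read after 20 min, room temperature. Total S+P intensity flags fluorescent compounds; active cut-off <25 µM, efficacy <60%.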
GALK inhibitor – qHTS Assay for Inhibitors of Human Galactokinase (GALK): NCGC Sytravon Library Screen; P51570; recombinant GALK, Kinase-Glo ATP luminescence, 1 h; Potency, µM (doses to about 57.5 µM), hits mostly inhibitors; 44,000 tested, under 10 active; AID 1347072, 2019
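Human GALK (5 nM) was incubated with 35 uM ATP and 100 uM galactose in 20 mM HEPES pH 8.0 with MgCl2, NaCl, DTT and BSA for 1 h at room temperature. Remaining ATP was measured by Kinase-Glo Plus luminescence.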
FH mod – Identification of activators of human fumarate hydratase by quantitative high-throughput screening. Fumarate hydratase, mitochondrial (Homo sapiens), P07954. FH coupled MDH/diaphorase resazurin fluorescence, 15 min. Potency, µM (series often up to 79.9 µM), hits mostly inhibitors. actives 0.22% (n = 54,000). AID 1347055, 2019; also: the screen sought activators but most active calls are inhibition curves; nearly all actives have a fitted effect of over 45% in size
Target sequence (P07954 whole entry, looked up): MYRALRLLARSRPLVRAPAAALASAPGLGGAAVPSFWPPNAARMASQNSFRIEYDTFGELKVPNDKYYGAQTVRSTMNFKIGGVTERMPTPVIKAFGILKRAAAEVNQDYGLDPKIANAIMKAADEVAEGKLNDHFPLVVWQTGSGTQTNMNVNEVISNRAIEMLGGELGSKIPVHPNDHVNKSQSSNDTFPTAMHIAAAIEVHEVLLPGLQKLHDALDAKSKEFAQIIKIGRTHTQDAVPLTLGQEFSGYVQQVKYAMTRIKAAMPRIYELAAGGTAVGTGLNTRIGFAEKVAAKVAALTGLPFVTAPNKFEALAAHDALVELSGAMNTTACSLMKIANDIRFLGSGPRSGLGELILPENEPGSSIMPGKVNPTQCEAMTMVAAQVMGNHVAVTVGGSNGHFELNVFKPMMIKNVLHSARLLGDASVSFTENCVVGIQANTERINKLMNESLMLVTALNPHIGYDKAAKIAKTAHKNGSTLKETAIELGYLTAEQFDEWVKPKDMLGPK
GALC G270D act – A Novel Cell-Based Assay to Identify Small Molecules for B -Galactocerebrosidase; P54803; 145M-Twi-hGALC-G270D cells (Twitcher mouse brain line with human GALC G270D), HMU-beta-Gal fluorescence, 48 h; Potency, µM (top dose mostly 57.5 µM), hits mostly activators; actives 0.1% (n = 45,000); AID 1159614, 2016; also: nearly all actives have a fitted effect of over 65% in size
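Brain-derived Twitcher mouse 145M-Twi cells stably expressing human GALC-G270D or wild-type GALC, treated live, then residual GALC activity read by fluorescence of HMU-b-Gal substrate (0.1 mM final) in citrate-phosphate buffer pH 5.2 with sodium taurocholate. Signal increase indicates enhancement.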
B2AR arrestin ag – qHTS assay of beta-arrestin-biased ligands of beta2-adrenergic receptor: NCGC Sytravon Library Screen; Beta-2 adrenergic receptor (Homo sapiens), P07550; HTLA Tango cells, beta-arrestin recruitment, luciferase luminescence, 18 h; Potency, µM (top dose mostly 46.1 µM), hits mostly activators; AID 1347077, 2019; 44,000 tested, under 10 active
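Tango cells (recombinant beta2-AR, beta-arrestin, tTA-driven luciferase), 1500/well in DMEM 1% FBS, treated 18 h at 37 °C with compounds up to 46 µM; luciferin mix added, luminescence read after 15 min; %activity curves fitted and curve-classed.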
A number is an active result; – = inactive; ? = inconclusive; · = no result shown; ! = repeats disagree; [ ] = dose if it differs, or a comment. Sampled rows, rich in hits. Any-hit rate of the full collection: about 0.29%. Calls follow the shape of the dose curve; as a rule, active = well fitted curve in the direction sought with a large enough effect; inconclusive = small, poorly fitted or top-dose-only effect, or another doubt; inactive = no such curve, though single readings can be large; an effect the other way counts as inactive or inconclusive.

SMILES	TSG101-PTAP inh	GALK inhibitor	FH mod	GALC G270D act	B2AR arrestin ag
CCOc1ccc(NC2SC(=O)N(Cc3ccccc3)C2=O)cc1 (stereo not given)	–	–	39.8µM[activator]	–	–
COc1cc2cc(CNc3ccccc3)c(=O)n(CC(=O)Nc3cc(C)cc(C)c3)c2cc1OC	–	–	–	39.8µM	–
O=C1CCCC2=C1C(c1ccccc1I)N=C(Nc1nc3ccccc3o1)N2 (stereo not given)	·	·	–	·	·
COC1=Cc2c(nc3n(c2=O)C(C)C(=O)NC3(O)C(C)C)OC=C1 (stereo not given)	·	·	–	·	·
COc1cccc(/C=C/c2nc(C#N)c(N(C)Cc3ccccc3)o2)c1	–	–	–	25.1µM	–
CCOC(=O)Nc1ccc(NCc2ccc(F)cc2)nc1N	·	·	12.6µM!	–	·
CC(C)CNCc1ccc(-c2ccccc2S(=O)(=O)N2CCCC2)cc1	·	·	–	·	·
COc1cc(/C=C/c2nc(C#N)c(N3CCCCCC3)o2)cc(OC)c1OC	–	–	28.2µM	–	–
N#Cc1cnc2c(Cl)cc(NCc3cn(CCN4CCCCCC4)nn3)cc2c1Nc1ccc(F)c(Cl)c1	·	·	–	·	·
CCOCCCn1c(=N)c(C(=O)NC(C)c2ccccc2)cc2c(=O)n3cccc(C)c3nc21 (stereo not given)	–	–	–	20µM	–
CCOc1cc2ncc(C#N)c(Nc3ccc(F)c(Cl)c3)c2cc1NC(=O)/C=C/CN(C)C	·	·	–	·	·
C=CCc1cccc2cc(-c3nc4ccc(C(=O)O)cc4[nH]3)c(=O)oc12	–	–	7.08µM	–	–
Cc1cccn2c(=O)c3cc(C(=O)NC(C)c4ccccc4)c(=N)n(CCOCCO)c3nc12 (stereo not given)	–	–	–	–	–
COc1cccc(/C=C/c2nc(C#N)c(N3CCC(C(N)=O)CC3)o2)c1	–	–	–	25.1µM	–
CC(C)(CC(=O)N1CCCC1)NCC(=O)N1C[C@@H](F)C[C@H]1C#N	·	·	–	·	·
Cc1cc(C)nc(SCC(=O)Nc2ncc(Cc3cccc4ccccc34)s2)n1	·	·	–	·	·
O=C1SC(Nc2ccc(Cl)cc2)C(=O)N1Cc1ccccc1 (stereo not given)	–	–	–	–	–
COc1c(/C=C/C(C)(C)O)ccc2c1C(=O)OCc1cc(C)cc(O)c1O2	·	·	–	·	·
Cn1nc(-c2ccc(C(F)(F)F)cc2)nc2c(=O)n(C)c(=O)nc1-2	·	·	3.98µM	·	·
CCc1ccc(NC(=O)Cn2c(=O)c(CNc3ccccc3)cc3cc(OC)c(OC)cc32)cc1	–	–	–	–	–
CN(C)CCCNc1c2ccccc2nc2c1[nH]c1ccccc12	·	·	–	·	·
CCOC(=O)c1cc(S(=O)(=O)NCc2ccc(F)cc2)[nH]n1	–	–	–	–	–
C=C1C(=O)OC2C(OC(=O)C=C(C)C)C(C)=C3C(=O)C=C(C)C3C(O)C12 (stereo not given)	·	·	–	·	·
Cc1c(-c2ccc(Cl)cc2)c(=O)oc2c(CN3CCN(C)CC3)c(O)ccc12	–	–	–	–	–
C=C(NC(=O)C(=C)NC(=O)c1csc(C2=NC3c4csc(n4)C4NC(=O)c5csc(n5)C(C(C)(O)C(C)O)NC(=O)C5CSC(=N5)/C(=C/C)NC(=O)C(C(C)O)NC(=O)c5csc(n5)C3(CC2)NC(=O)C(C)NC(=O)C(=C)NC(=O)C(C)NC(=O)C(C(C)CC)NC2C=Cc3c(C(C)O)cc(nc3C2O)C(=O)OC4C)n1)C(N)=O (stereo not given)	·	·	–	·	·
SMILES	TSG101-PTAP inh	GALK inhibitor	FH mod	GALC G270D act	B2AR arrestin ag
COc1ccc(OC)c(CNC(=O)Nc2cn(CC(C)C)c(=O)c3ccccc23)c1	–	–	31.6µM[activator]	–	–
CCNC(=O)Nc1ccc(-c2nc3c(c(N4CCOCC4C)n2)CCN(C2COC2)C3)cc1 (stereo not given)	·	·	–	·	·
O=C(COCC(=O)N1CCN(C(c2ccccc2)c2ccccc2)CC1)Nc1ccc(Cl)cc1C(=O)O	·	·	–	·	·
COc1cccc(/C=C/c2nc(C#N)c(NCCc3ccccc3)o2)c1	–	–	–	–	–
Cc1ccccc1NS(=O)(=O)c1ccc2[nH]cc(C(=O)NC(C)c3ccccc3)c(=O)c2c1 (stereo not given)	–	–	39.8µM	–	–
CN(C)C/C=C/C(=O)Nc1cc2c(Nc3ccc(F)c(Cl)c3)ncnc2cc1OC1CCOC1 (stereo not given)	·	·	–	·	·
Oc1ccc(O)cc1	·	·	3.55µM	–	·
Cc1ccccc1Sc1ccc(/C=C2\SC(=S)NC2=O)cc1[N+](=O)[O-]	·	·	28.2µM	·	·
O=C(O/N=C1\c2ccccc2-c2nc3ccccc3nc21)c1ccco1	·	·	–	·	·
NCC1OC(OC2C(O)[C@@H](OC3C(O)C(N)CC(N)C3OC3OC(CO)C(O)C(O)C3N)O[C@@H]2CO)C(N)C(O)C1O (stereo not given in full)	·	·	–	·	·
CC(C)(C)c1ccc(O)c(O)c1	·	·	39.9µM	–	·
CCOC(=O)c1cnc2ccc(-c3cncc(NS(=O)(=O)c4ccccc4)c3)cn12	·	·	–	·	·
Cc1cccn2c(=O)c3cc(C(=O)NCc4ccccc4)c(=N)n(CCOCCO)c3nc12	–	–	–	10µM	–
COc1cc(OC)cc(-c2cc3cnc(N)nc3nc2NC(=O)NC(C)(C)C)c1	·	·	–	·	·
CCn1c(=N)c(C(=O)NCc2ccccc2)cc2c(=O)n3cccc(C)c3nc21	–	–	–	–	–
COc1ccc(-c2ccc3c(N)c(C(=O)Nc4cc(F)ccc4C)sc3n2)cc1	–	–	–	15.8µM	–
Cc1ccccc1NS(=O)(=O)c1ccc2[nH]cc(C(=O)NC3CCCCC3)c(=O)c2c1	–	–	?	–	–
COc1ccc(/C=C/c2nc(C#N)c(N3CCCCC3)o2)cc1OC	–	–	–	28.2µM	–
C[n+]1ccc(-c2c3nc(c(-c4cc[n+](C)cc4)c4ccc([nH]4)c(-c4cc[n+](C)cc4)c4nc(c(-c5cc[n+](C)cc5)c5ccc2[nH]5)C=C4)C=C3)cc1	·	·	–	·	·
CCN(CC)CCNC(=O)c1c(C)[nH]c(/C=C2\C(=O)Nc3ccc(F)cc32)c1C	·	·	12.6µM!	–	·
CS(=O)(=O)Nc1ccc2oc3c(OC(F)F)ccc(C(=O)Nc4c(Cl)cncc4Cl)c3c2c1	·	·	–	·	·
Cn1nc(-c2ccc(C(=O)Nc3cccc(C(F)(F)F)c3)cc2)c2ccccc2c1=O	–	–	–	–	–
CCn1c(=N)c(C(=O)NC2CCCCC2)cc2c(=O)n3cccc(C)c3nc21	–	–	–	28.2µM	–
Cc1c(-c2ccccc2)c(=O)oc2c(CN3CCN(C)CC3)c(O)ccc12	–	–	–	4.47µM	–
Cc1[nH]c(/C=C2\C(=O)Nc3ccc(F)cc32)c(C)c1C(=O)NCCN1CCCC1	·	·	–	·	·

Source: PubChem BioAssay
